This passage reports growth yield results from the supplement of paper PMC8007513.

Where a name gives a salt, the structure may show the parent alone. ± gives the standard error. Among all 1,300 compounds or so, about 130 (10%) showed an effect of 50% or more. The list comes from a sample in which strong results are over-represented; it also holds similar structures and randomly drawn compounds.

This experiment has as its system Trichoderma virens ATCC 9645. The experiment is described as follows: growth yield (OD600) with compound + IPBC relative to untreated control; higher = less growth inhibition. To be noted: compound concentration: 100 uM, IPBC concentration: 200 ng/ml. The method in brief:
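Trichoderma virens ATCC 9645 spores from 7-day potato dextrose agar plates were suspended in potato dextrose broth at 15,000 spores ml^−1. Aliquots of 100 μl with library compounds at 100 μM final, with or without a co-applied biocide at 200 ng ml^−1, were grown in 96-well plates at 30 °C. OD600 was read at 40 h and 72 h on a BioTek EL800. Growth is expressed relative to the control without either agent, as means of duplicate screens.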

Consider `CN1CCC2(C)c3cc(O)ccc3N(C)C12` (single isomer, unassigned; (-)) [(-)-Eseroline fumarate salt] + CCCCNC(=O)OCC#CI [3-iodo-2-propynyl butylcarbamate (IPBC)], for which the growth yield runs as follows: (40 h) 85 ± 4.9%; (72 h) 90.6 ± 2.1%.
`Oc1cc(Cl)ccc1Oc1ccc(Cl)cc1Cl` [Triclosan] + CCCCNC(=O)OCC#CI [3-iodo-2-propynyl butylcarbamate (IPBC)]: the growth yield turned out to be 3.02 ± 0.16% (40 h) and 2.2 ± 0.1% (72 h).
Consider `C#CCN(C)CCCOc1ccc(Cl)cc1Cl` [Clorgyline hydrochloride] + CCCCNC(=O)OCC#CI [3-iodo-2-propynyl butylcarbamate (IPBC)], for which the growth yield reads like this: (40 h) 60.36 ± 0.32%; (72 h) 87.2 ± 2.2%.
`CN1[C@@H]2CC[C@H]1C[C@@H](OC(c1ccccc1)c1ccccc1)C2` [Benztropine mesylate] + CCCCNC(=O)OCC#CI [3-iodo-2-propynyl butylcarbamate (IPBC)]: the growth yield (40 h) came out at 84.7 ± 2.1% and the growth yield (72 h) amounted to 96.1 ± 4.4%.
On to `C[C@H](CCC(=O)O)[C@H]1CC[C@H]2[C@@H]3[C@@H](O)C[C@@H]4C[C@H](O)CC[C@]4(C)[C@H]3CC[C@]12C` [Urosiol] + CCCCNC(=O)OCC#CI [3-iodo-2-propynyl butylcarbamate (IPBC)], for which the growth yield reads like this: (40 h) 104 ± 12%; (72 h) 99.7 ± 5.1%.
As for `N[C@@H](C(=O)N[C@@H]1C(=O)N2C(C(=O)O)=C(Cl)CS[C@H]12)c1ccccc1` [Cefaclor hydrate] + CCCCNC(=O)OCC#CI [3-iodo-2-propynyl butylcarbamate (IPBC)], the growth yield by setting is: (40 h) 92.9 ± 8.1%; (72 h) 96.7 ± 4%.
On the same counts, the results for `CC[N+](C)(CC)CCC[n+]1c(-c2ccccc2)c2cc(N)ccc2c2ccc(N)cc21` [Propidium iodide] + CCCCNC(=O)OCC#CI [3-iodo-2-propynyl butylcarbamate (IPBC)] are 8.1 ± 5.6% and 12.7 ± 0.32%.
In the case of `COc1ccc(CN2CCNCC2)c(OC)c1OC` [Trimetazidine dihydrochloride] + CCCCNC(=O)OCC#CI [3-iodo-2-propynyl butylcarbamate (IPBC)], the growth yield by setting is: (40 h) 85 ± 2.1%; (72 h) 91.87 ± 0.42%.
Take `CCCCCN(C)CCC(O)(P(=O)(O)O)P(=O)(O)O` [Ibandronate sodium] + CCCCNC(=O)OCC#CI [3-iodo-2-propynyl butylcarbamate (IPBC)]: the growth yield is 87.84 ± 0.48% (40 h) and 96.8 ± 0.94% (72 h).
Turning to `Cc1c(OCC(F)(F)F)ccnc1C[S+]([O-])c1nc2ccccc2[nH]1` (stereo not given) [Lansoprazole] + CCCCNC(=O)OCC#CI [3-iodo-2-propynyl butylcarbamate (IPBC)], the growth yield runs as follows: (40 h) 68.1 ± 2.1%; (72 h) 91.87 ± 0.21%.
In the case of `CC(C)n1c(/C=C/C(O)CC(O)CC(=O)O)c(-c2ccc(F)cc2)c2ccccc21` (stereo not given) [Fluvastatin sodium salt] + CCCCNC(=O)OCC#CI [3-iodo-2-propynyl butylcarbamate (IPBC)], the growth yield by setting is: (40 h) 13.8 ± 0.48%; (72 h) 33.9 ± 0.52%.
`O=C(O)C[C@H](O)C[C@H](O)/C=C/c1c(C2CC2)nc2ccccc2c1-c1ccc(F)cc1` [Pitavastatin calcium] + CCCCNC(=O)OCC#CI [3-iodo-2-propynyl butylcarbamate (IPBC)]: the growth yield (40 h) is 14 ± 2.2% and the growth yield (72 h) stood at 39.4 ± 3.4%.
On the same counts, the results for `CC(C)c1c(C(=O)Nc2ccccc2)c(-c2ccccc2)c(-c2ccc(F)cc2)n1CC[C@@H](O)C[C@@H](O)CC(=O)O` [Atorvastatin] + CCCCNC(=O)OCC#CI [3-iodo-2-propynyl butylcarbamate (IPBC)] are 69.3 ± 2.2% and 79.5 ± 1.3%.
`C=CC[C@]1(O)CC[C@H]2[C@@H]3CCC4=CC(=O)CCC4=C3C=C[C@@]21C` [Altrenogest] + CCCCNC(=O)OCC#CI [3-iodo-2-propynyl butylcarbamate (IPBC)]: the growth yield (40 h) is 96.6 ± 1.6% and the growth yield (72 h) came out at 93.8 ± 2.3%.
As for `COc1ccc(CCN)cc1OC` [Homoveratrylamine] + CCCCNC(=O)OCC#CI [3-iodo-2-propynyl butylcarbamate (IPBC)], the growth yield was found to be 89.3 ± 5.4% (40 h) and 91.1 ± 6.4% (72 h).
With `O=P(O)(O)C(O)(Cn1ccnc1)P(=O)(O)O` [Zoledronic acid hydrate] + CCCCNC(=O)OCC#CI [3-iodo-2-propynyl butylcarbamate (IPBC)], the growth yield worked out at 102 ± 6.3% (40 h) and 105 ± 4.3% (72 h).
With `O=C(Cn1ccnc1[N+](=O)[O-])NCCO` [Etanidazole] + CCCCNC(=O)OCC#CI [3-iodo-2-propynyl butylcarbamate (IPBC)], the growth yield turned out to be 91.3 ± 3.3% (40 h) and 92.2 ± 3.9% (72 h).
The like results for `COc1cc([S+](C)[O-])ccc1-c1nc2cccnc2[nH]1` (stereo not given) [Sulmazole] + CCCCNC(=O)OCC#CI [3-iodo-2-propynyl butylcarbamate (IPBC)] were, in that order, 110 ± 9.8% and 107 ± 4.2%.
As to `CO[C@H]1/C=C/O[C@@]2(C)Oc3c(C)c(O)c4c(O)c(c(/C=N/N5CCN(C)CC5)c(O)c4c3C2=O)NC(=O)/C(C)=C\C=C\[C@H](C)[C@H](O)[C@@H](C)[C@@H](O)[C@@H](C)[C@H](OC(C)=O)[C@@H]1C` [Rifampicin] + CCCCNC(=O)OCC#CI [3-iodo-2-propynyl butylcarbamate (IPBC)], the growth yield reads like this: (40 h) 89 ± 7%; (72 h) 93.8 ± 3.6%.
On to `Nc1nc(=O)c2nc(CNc3ccc(C(=O)N[C@@H](CCC(=O)O)C(=O)O)cc3)cnc2[nH]1` [Folic acid] + CCCCNC(=O)OCC#CI [3-iodo-2-propynyl butylcarbamate (IPBC)], for which the growth yield was found to be 84.82 ± 0.32% (40 h) and 91.03 ± 0.84% (72 h).
The like results for `OC(Cn1cncn1)(Cn1cncn1)c1ccc(F)cc1F` [Fluconazole] + CCCCNC(=O)OCC#CI [3-iodo-2-propynyl butylcarbamate (IPBC)] were, in that order, 57.7 ± 5.9% and 75.2 ± 8.5%.
Regarding `C[C@@H](c1ncncc1F)[C@](O)(Cn1cncn1)c1ccc(F)cc1F` [Voriconazole] + CCCCNC(=O)OCC#CI [3-iodo-2-propynyl butylcarbamate (IPBC)], the growth yield turned out to be 5.24 ± 0.16% (40 h) and 4.09 ± 0.1% (72 h).
With `CNC(C)CCC=C(C)C` (stereo not given) [Isometheptene mucate] + CCCCNC(=O)OCC#CI [3-iodo-2-propynyl butylcarbamate (IPBC)], the growth yield reads like this: (40 h) 101 ± 16%; (72 h) 101 ± 8.4%.
In the case of `CC(O)(CS(=O)(=O)c1ccc(F)cc1)C(=O)Nc1ccc(C#N)c(C(F)(F)F)c1` (stereo not given) [Bicalutamide] + CCCCNC(=O)OCC#CI [3-iodo-2-propynyl butylcarbamate (IPBC)], the growth yield was 94 ± 12% (40 h) and 97.5 ± 6.5% (72 h).
For `CCOc1ccccc1OCC1CNCCO1` (stereo not given) [Viloxazine hydrochloride] + CCCCNC(=O)OCC#CI [3-iodo-2-propynyl butylcarbamate (IPBC)], the growth yield (40 h) was determined as 103 ± 19% and the growth yield (72 h) was 102 ± 14%.
On the same counts, the results for `Clc1ccccc1C(c1ccccc1)(c1ccccc1)n1ccnc1` [Clotrimazole] + CCCCNC(=O)OCC#CI [3-iodo-2-propynyl butylcarbamate (IPBC)] are 5.08 ± 0.32% and 3.46 ± 0.1%.
For `CCN1CCCC1CNC(=O)c1cc(S(N)(=O)=O)ccc1OC` (stereo not given) [Sulpiride] + CCCCNC(=O)OCC#CI [3-iodo-2-propynyl butylcarbamate (IPBC)], the growth yield runs as follows: (40 h) 86.41 ± 0.32%; (72 h) 90.3 ± 0.94%.
With `CCC(C)(C)c1ccc(CC(C)CN2C[C@@H](C)O[C@@H](C)C2)cc1` (stereo not given in full) [Amorolfine hydrochloride] + CCCCNC(=O)OCC#CI [3-iodo-2-propynyl butylcarbamate (IPBC)], the growth yield by setting is: (40 h) 3.97 ± 0.16%; (72 h) 2.94 ± 0.21%.
The like results for `C[C@]12COC(=O)C[C@@H]1CC[C@@H]1[C@@H]2CC[C@@]2(C)[C@H]1CC[C@]2(C)O` [Oxandrolone] + CCCCNC(=O)OCC#CI [3-iodo-2-propynyl butylcarbamate (IPBC)] were, in that order, 102.8 ± 0.79% and 101.8 ± 0.94%.
Take `CCN(CC)C(=O)Nc1ccc(OCC(O)CNC(C)(C)C)c(C(C)=O)c1` (stereo not given) [Celiprolol hydrochloride] + CCCCNC(=O)OCC#CI [3-iodo-2-propynyl butylcarbamate (IPBC)]: the growth yield is 87 ± 5.7% (40 h) and 92.2 ± 3.9% (72 h).
On to `CN[C@@H]1[C@@H](O)[C@@H](O[C@@H]2[C@@H](O)[C@H](O[C@H]3O[C@H](CN)CC[C@H]3N)[C@@H](N)C[C@H]2N)OC[C@]1(C)O.CN[C@@H]1[C@@H](O)[C@@H](O[C@@H]2[C@@H](O)[C@H](O[C@H]3O[C@H]([C@@H](C)N)CC[C@H]3N)[C@@H](N)C[C@H]2N)OC[C@]1(C)O.CN[C@@H]1[C@@H](O)[C@@H](O[C@@H]2[C@@H](O)[C@H](O[C@H]3O[C@H]([C@@H](C)NC)CC[C@H]3N)[C@@H](N)C[C@H]2N)OC[C@]1(C)O` [Gentamicine sulfate] + CCCCNC(=O)OCC#CI [3-iodo-2-propynyl butylcarbamate (IPBC)], for which the growth yield is 98.3 ± 7.5% (40 h) and 101 ± 4.4% (72 h).
For `C[C@@H]1[C@H](O)[C@@H](C)/C=C/C=C/C=C/C=C/C=C/C=C/C=C/[C@H](O[C@@H]2O[C@H](C)[C@@H](O)[C@H](N)[C@@H]2O)C[C@@H]2O[C@](O)(C[C@@H](O)C[C@@H](O)[C@H](O)CC[C@@H](O)C[C@@H](O)CC(=O)O[C@H]1C)C[C@H](O)[C@H]2C(=O)O` [Amphotericin B] + CCCCNC(=O)OCC#CI [3-iodo-2-propynyl butylcarbamate (IPBC)], the growth yield runs as follows: (40 h) 37.3 ± 4.6%; (72 h) 92.61 ± 0.73%.
With `CC1OC(OC2/C=C/C=C/C=C/C=C/CC/C=C/C=C/[C@H](C)[C@@H](O)[C@@H](C)[C@H](C)OC(=O)CC(O)CC(O)CC(O)CCC(O)C(O)C[C@]3(O)CC(O)C(C(=O)O)C(C2)O3)C(O)C(N)C1O` (stereo not given in full) [Nystatine] + CCCCNC(=O)OCC#CI [3-iodo-2-propynyl butylcarbamate (IPBC)], the growth yield worked out at 50.5 ± 2.5% (40 h) and 104 ± 2.3% (72 h).
For the compound `Clc1cccc(Cl)c1NC1=NCCN1` [Clonidine hydrochloride] + CCCCNC(=O)OCC#CI [3-iodo-2-propynyl butylcarbamate (IPBC)], the growth yield (40 h) was determined as 92.9 ± 5.6% and the growth yield (72 h) turned out to be 99.2 ± 4.4%.
With `Cc1oncc1C(=O)Nc1ccc(C(F)(F)F)cc1` [Leflunomide] + CCCCNC(=O)OCC#CI [3-iodo-2-propynyl butylcarbamate (IPBC)], the growth yield by setting is: (40 h) 40.2 ± 3%; (72 h) 82 ± 1.5%.
